eIF4H inh: inhibitors of RNA binding by human eIF4H | Q15056 | eIF4H fluorescence polarization binding assay | inhibition, % at 35 µM | 290,000 tested, 0.94% active | AID 2012;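 further: calls also rest on retests at 20 µM and on dose response follow-up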
PERK inhibitor: inhibitors of human PERK kinase | inhibition, % at 5.6 µM | 220,000 tested, 0.17% active | Q9NZJ5 | CHO PERK-DD fusion, SEAP luminescence translation reporter | AID 1416;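 active means inhibition above the mean inhibition of all tested compounds plus 3 SD, set separately per screening campaign, cut at about 2.9% in these data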;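 further: PERK kinase domain activated by AP20187 dimerizer at 100 nM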
PABP1 MLLE inh: blocks PAM2 peptide binding to the PABP1 MLLE domain. P11940. GST-MLLE / FITC-PAM2 fluorescence polarization. inhibition, % at 20 µM. 360,000 tested, 0.36% active. AID 588489; in the data active means inhibition above about 35%, passing the limit was not always enough
eIF4E-4G inh: blocks eIF4E binding to eIF4G. P63073+Q04637. TR-FRET eIF4E-eIF4GI(517-606) binding, 2 h. inhibition, % at 21.7 µM. 220,000 tested, 0.37% active. AID 782;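 active means inhibition above about 30%, limit read from the data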
PABP polyA inh: blocks human PABP binding to poly(A) RNA. fluorescence polarization. 290,000 tested, 1% active. calls only at 35 µM. P11940;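 further: calls also rest on retests at 20 µM and on dose response follow-up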
Of the large screens only hits and unclear results are named; the others gave an inactive call; [ ] = remark or other dose. In the library only some 1.6% were active in any assay of this set; here they are far more common. Unless noted, how the calls were made is not given here.

Cc1ccc(C2Nc3ccccc3NC3=C2C(=O)CC(C)(C)C3)c(O)c1 (centres undefined)	eIF4H inh inconclusive (no result: PERK inhibitor, eIF4E-4G inh)
CCOC(=O)c1ccc(N2C(=O)C(CC(N)=O)N(CCc3ccc(OC)c(OC)c3)C2=S)cc1 (centres undefined)	none
CCOC(=O)c1cc2c(=O)n3ccccc3nc2n(Cc2ccco2)c1=NC(=O)c1cccnc1	none
CCn1cc(C(=O)OCC(=O)c2cc(C)n(-c3ccc(OC(F)F)cc3)c2C)c(=O)c2ccc(C)nc21	eIF4E-4G inh 44.9[fluorescence artefact?]
COc1ccc(NC(=O)C(c2ccc(C)cc2)N(C)C(=O)Cc2cccs2)cc1 (centres undefined)	eIF4H inh 63, PABP polyA inh active
O=C1Cc2cc(S(=O)(=O)N3CCN(c4ccc(O)cc4)CC3)ccc2N1	none (no result: eIF4H inh, PERK inhibitor, eIF4E-4G inh, PABP polyA inh)
CCC1(C)Cc2ccccc2/C(=C/C(=O)N2CCCCC2)N1 (centres undefined)	PABP polyA inh active
CCN(CC)CCN1C(=O)C(=O)/C(=C(/O)c2ccc(S(=O)(=O)N3CCOCC3)cc2)C1c1ccc(C(C)(C)C)cc1 (centres undefined)	none (no result: PERK inhibitor, eIF4E-4G inh)
O=C(CSc1ccccc1C(=O)O)NC1CCCCCC1	PABP1 MLLE inh 79
O=S(=O)(c1c(Cl)cc(Br)cc1Cl)N1CCN(C(=S)NC2CC2)CC1	none (no result: eIF4H inh, PERK inhibitor, eIF4E-4G inh, PABP polyA inh)
NC(=O)c1ccsc1NC(=O)CSc1nc2ccccc2c(=O)n1CCCO	PABP1 MLLE inh 50.7
O=C(CN1C(=O)/C(=C\c2ccco2)SC1=S)Nc1ccc(O)cc1C(=O)O	eIF4H inh 79, PABP polyA inh active (no result: PERK inhibitor, eIF4E-4G inh)
O=C(N/N=C/c1sc(=O)[nH]c1-[n+]1ccccc1)c1ccccc1[O-]	PABP1 MLLE inh 61
N#Cc1c(NCCN)nc(NCc2ccccc2)c2c1CCN(Cc1ccccc1)C2	eIF4H inh 61.9, PABP polyA inh active (no result: eIF4E-4G inh)
CCN(C[C@H]1N[C@@](CC)(C(=O)OC)[C@H]2C(=O)N(C)C(=O)[C@@H]12)S(=O)(=O)c1ccc(OC)cc1	none (no result: eIF4H inh, PERK inhibitor, eIF4E-4G inh, PABP polyA inh)
COC(=O)c1cc(Cn2nc(C(=O)O)c3ccccc3c2=O)oc1C	none (no result: PERK inhibitor, eIF4E-4G inh)
CNc1nc(-c2ccccc2)[n+](-c2ccc(C)cc2)s1	eIF4E-4G inh 39
COC(=O)c1ccccc1NC(=O)c1ccc2nccnc2c1	PABP polyA inh active
COc1ccc(Cl)cc1NS(=O)(=O)c1cccc(C(=O)N2CC(C)OC(C)C2)c1 (centres undefined)	none (no result: eIF4H inh, PERK inhibitor, eIF4E-4G inh, PABP polyA inh)
COC(=O)c1cccc(NC(=S)N2CCN(c3ccccc3F)CC2)c1	none
Cc1ccc(-c2nc3cnccn3c2Nc2c(C)cccc2C)o1	PABP1 MLLE inh 39
COc1ccc(Nc2nc3ccccc3n3nnnc23)cc1	none
O=[N+]([O-])c1c(Nc2ccccc2)ccc2nonc12	none
CCOC(=O)C1=CCN(S(=O)(=O)c2ccccc2F)C1c1cccc(Cl)c1 (centres undefined)	none (no result: eIF4H inh, PERK inhibitor, eIF4E-4G inh, PABP polyA inh)
Cc1ccccc1C(=O)NNC(=O)C1CC(=O)N(c2ccc3c(c2)OCCO3)C1 (centres undefined)	none (no result: eIF4H inh, PERK inhibitor, eIF4E-4G inh, PABP polyA inh)
Cc1ccc(NC(=S)Nc2ccc3[nH]c(=O)[nH]c3c2)cc1C	PABP1 MLLE inh 43
COc1ccc(NCC(=O)Nc2cccc(S(=O)(=O)N3CCCC3)c2)cc1Cl	none (no result: eIF4H inh, PERK inhibitor, eIF4E-4G inh, PABP polyA inh)
CC1=NN2C(=N)/C(=C\c3ccc(SCc4ccccc4)o3)C(=O)N=C2S1	eIF4H inh inconclusive, PABP polyA inh active (no result: eIF4E-4G inh)
O=C1NC(=Nc2ccc(O)cc2)S/C1=C\C=C\c1ccco1	eIF4H inh 83, PABP polyA inh active
CC(C)CN1CCNC(=O)C1CC(=O)NCCCN1CCCc2ccccc21 (centres undefined)	PABP polyA inh active
CCNC(=O)C1(C)CCCN(Cc2ccc(Oc3ccccc3)cc2)C1 (centres undefined)	none (no result: eIF4H inh, PERK inhibitor, eIF4E-4G inh, PABP polyA inh)
Cc1cc(NC(=S)N(CCCN2CCN(C)CC2)Cc2ccco2)ccc1Cl	none
Cc1ccc(S(=O)(=O)N[C@H](C(=O)OCC(=O)NC(=O)c2cccn2C)C(C)C)cc1	none (no result: eIF4H inh, PERK inhibitor, eIF4E-4G inh, PABP polyA inh)
CCOc1ccc(NCC(=O)N/N=C/C=C/c2ccccc2)cc1	none
CCO[C@H]1OC(C(=O)O)=C[C@@H](C2CC2)[C@@H]1CCCO	none (no result: PABP1 MLLE inh)
Cc1cc(C)c(S(=O)(=O)/N=C2/C=C(Sc3ncn[nH]3)C(=O)c3ccccc32)cc1C	PABP1 MLLE inh 45
O=C(NC1CC1)c1cc(-c2ccco2)nc2ccccc12	eIF4H inh 97.9, eIF4E-4G inh 56.5, PABP polyA inh active
C=CCc1c(C)nc(-c2ccccc2)nc1Nc1ccccc1O	PABP polyA inh active
Cc1cccc(C)c1OCC(C)N (centres undefined)	eIF4E-4G inh 85 (no result: PERK inhibitor)
O=C(O)c1ccccc1-c1ccc(/C=c2\sc3nc4cc(Br)cnc4n3c2=O)o1	eIF4H inh 77, PABP polyA inh active
O=c1c2c(nc3cc(-c4ccc(Cl)cc4)[nH]n13)CCS2	eIF4H inh inconclusive, PABP polyA inh active
COC(=O)c1ccc(N2NC(=O)/C(=C/c3ccc(-c4ccc(Cl)c(C(=O)O)c4)o3)C2=O)cc1	eIF4H inh 71, PABP polyA inh active
O=C1CSC(=S)N1/N=C/c1ccc(O)c(O)c1O	eIF4H inh 80, eIF4E-4G inh 84, PABP polyA inh active
CCOc1ccc(NC(=O)CN(C)C(=O)C2CCN(C(=O)Nc3ccccc3)CC2)cc1OCC	none (no result: eIF4H inh, PERK inhibitor, eIF4E-4G inh, PABP polyA inh)
CS(=O)(=O)c1ccc2nc(NC3(C(F)(F)F)N=C4SCCN4C3=O)sc2c1 (centres undefined)	PABP1 MLLE inh 41.5
CC1(OC(=O)CCc2ccccc2)C(=O)C=C2C=C(c3ccc(C#N)cc3)N(Cc3ccccc3)C=C2C1=O (centres undefined)	none (no result: PERK inhibitor)
CCOC(=O)c1c(-c2cccc([N+](=O)[O-])c2)csc1NC(=O)CCCOc1ccccc1	eIF4E-4G inh 76
C=C(C)C(=O)Nc1cccc(C2=NOC3(C2)C[C@@H](C(N)=O)N(C(=O)/C(C)=C/C)C3)c1 (some centres undefined)	eIF4H inh 83, PABP polyA inh active (no result: PERK inhibitor)
Cn1c(=O)n(C)c2cc3[nH]cnc3cc21	none (no result: PERK inhibitor, eIF4E-4G inh)
C=CCN(CC=C)C(=S)NC(=O)c1ccc(OC)c(Br)c1	PABP1 MLLE inh 44
O=C(O)c1cccc(Nc2cc(Cl)c3nonc3c2[N+](=O)[O-])c1	none
CCOC(=O)C1=C(C)NC(C)=C(C(=O)OCC)C1c1cccs1	none
C=CCn1c(NC(=O)c2ccco2)c(S(=O)(=O)c2ccccc2)c2nc3ccccc3nc21	eIF4H inh 62, PABP polyA inh active (no result: PERK inhibitor, PABP1 MLLE inh, eIF4E-4G inh)
Oc1cccc(NC(=S)N=Nc2c(O)[nH]c3ccccc23)c1	PABP1 MLLE inh 38.2
Cc1nc(-c2cccnc2)sc1C(=O)N/N=C/c1ccccc1Cl	none
COc1ccccc1C(c1nnnn1C(C)C)N1CCN(C(=O)c2ccco2)CC1 (centres undefined)	none (no result: PERK inhibitor, eIF4E-4G inh)
O=C(CC1SC(N2CCOCC2)=NC1=O)Nc1cc([N+](=O)[O-])ccc1Cl (centres undefined)	eIF4H inh inconclusive, PABP polyA inh active
COc1ccc(NC(=O)c2ccc(COCC(F)(F)C(F)F)cc2)cc1	eIF4H inh active, PABP polyA inh active
CCCN(CCC)Cc1cc(=O)oc2cc(C)cc(C)c12	none (no result: eIF4H inh, PERK inhibitor, eIF4E-4G inh, PABP polyA inh)
Cc1ccc(N(CC(N)=O)C2SC(=O)N(Cc3ccccc3)C2=O)cc1 (centres undefined)	PABP1 MLLE inh 42
O=C1C=CC(=Nc2ccc3c(c2)C(=O)c2ccccc2-3)O1	none (no result: eIF4H inh, PERK inhibitor, eIF4E-4G inh, PABP polyA inh)
O=C(COC(=O)c1cncc(Br)c1)NCc1ccccc1Cl	PABP polyA inh active
Cc1ccc(/C=C2\SC(=S)N(CC3CCCO3)C2=O)o1 (centres undefined)	none
COc1ccc2c(c1OC)C(=O)OC2C1c2c(cc3c(c2OC)OCO3)CCN1C (centres undefined)	none
CSc1ncc(OCc2ccccc2)c(=O)[nH]1	none
Cc1c(C(=O)N(C)C(C)c2ccccn2)oc2c(F)cccc12 (centres undefined)	none (no result: PERK inhibitor, eIF4E-4G inh)
CCOC(=O)c1c(-c2ccccc2Cl)csc1NC(=O)c1cc(S(=O)(=O)N2CCOCC2)ccc1C	none
C[C@@H]1CN([C@@H](C)CO)C(=O)CCCn2nncc2CO[C@@H]1CN(C)S(=O)(=O)c1ccccc1	none (no result: eIF4H inh, PERK inhibitor, eIF4E-4G inh, PABP polyA inh)
CCOc1cccc(C2NC(=S)NC(C)=C2C(=O)Nc2ccccc2)c1 (centres undefined)	none
Cc1ccc2nc(C)c3c(c2c1)SCC3	none
Cc1ccc2cc3c(N)c(C(=O)Nc4c(C)[nH]c(=O)[nH]c4=O)sc3nc2c1	PABP polyA inh active
CCOC(=O)c1nc2sc3c(c2c(=O)[nH]1)CCCC3	eIF4H inh inconclusive, PABP polyA inh active
